# Where “and” joins values, the source holds several entries; their conditions need not be identical. Equal values may be shown once. For some assays here: Results with a measured potency or affinity are listed apart. Calls of active or inactive are those of the source.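 How the source made its calls, unless noted: active means thallium flux through the channel raised or lowered by more than 3 SD from vehicle-only wells, actives on both sides; inactive means the rest.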
# What was measured:
# [1] = polyglutamine-triggered caspase-3 activation inhibitors, cell-based (AID 1583); details: polyglutamine-induced caspase-3 activation, cell assay; stronger effect = higher value;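 tested at 10 µM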
# [2] = suppressors of polyQ aggregation in yeast, 75Q-TubU reporter (AID 1593); details: Yeast 75Q polyglutamine aggregation reporter
# [3] = rescue of polyQ-huntingtin neuronal dysfunction in worms, whole organism, C. elegans mechanosensory neurons, N-terminal huntingtin (AID 1599); details: touch response, stronger effect = higher value
# [4] = inhibitors of mitochondrial cytochrome c release, biochemical, purified mitochondria (AID 1603); details: stronger effect = lower value;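 further: mouse liver mitochondria challenged with calcium chloride; signal normalized to the plate average as 100%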
# [5] = inhibitors of polyQ protein aggregation (AID 1604); details: polyglutamine-induced protein aggregation inhibition assay; stronger effect = higher value; tested at 2.5 µM
# [6] = enhancers of glutamate uptake in motor neurons, MN-1 cell line (AID 1612); details: MN-1 motor neuron cells, stronger effect = higher value;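 further: tested at 1 µM final; 0% = mean of DMSO vehicle wells on each plate; positive means more glutamate uptake than control and negative means less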
# [7] = suppressors of polyglutamine aggregation in yeast, 75Q-TubH (AID 1616); details: S. cerevisiae 75Q-TubH polyglutamine aggregation suppression; stronger effect = higher value
# [8] = hESC survival regulators, cell-based (AID 493140; call rule not given here;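 further: cells exposed to compounds for four days before counting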); details: human embryonic stem cell survival screen; stronger effect = higher value
# [9] = Cy5 fluorescence interference with SSB-bound oligo, artefact control for HCV NS3 helicase inhibitor project, biochemical, NIH Clinical Collection, E. coli SSB (AID 743268; call rule not given here)
# [10] = modulation of C. elegans fzo-1 (AID 1259413; call rule not given here;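 further: fzo-1 mutant C. elegans worms in liquid wells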); details: C. elegans fzo-1 modulator screen, mean read-out; stronger effect = higher value
# [11] = viability rescue of complex I mutant cybrids, primary screen, cell-based, galactose medium, ATP luminescence (AID 1645843;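 active means z-score of at least 1.8 in each of two replicates, scored against plate mean and spread of sample wells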;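 further: positive z means more ATP and so rescue of galactose-driven cybrid death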); details: complex I mutant cybrid cells, 72 h, stronger effect = higher value
# F380Y/beta1 = assay: modulators of BK channel variants, profiling panel, selectivity assay, cell-based, U2OS BacMam, thallium flux, beta subunits (AID 1259406); details: at 30 µM;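 further: initial slope of Thallos dye fluorescence rise after thallium is added; log ratio against the mean of 0.3% DMSO vehicle wells on the same plate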
# F380Y/beta4 = assay: as above; details: at 30 µM
# R275C = assay: as above; details: at 30 µM
# R275C/beta1 = assay: as above; details: at 30 µM
# R275C/beta2Delta = assay: as above; details: at 30 µM
# R275C/beta4 = assay: as above; details: at 30 µM
# R275C/Slo1WT/beta2 = assay: as above; details: at 30 µM
# [12] = system: Hepatitis C virus NS3 helicase; assay: HCV NS3 helicase inhibitors, primary screen, biochemical, fluorescence polarization, LOPAC1280 library (AID 687035; in the data active means inhibition above about 37%); details: Purified HCV NS3 helicase, Cy5-dT15 ssDNA binding fluorescence polarization; stronger effect = higher value; concentration not given here
# [13] = liver-stage malaria parasite growth inhibition, primary screen, cell-based, HepG2, luciferase luminescence, HepG2 viability (AID 624349; in the data active means parasite load remaining mostly below about 12%, no sharp cut-off; inactive means mostly above about 10%;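 further: 100% = mean of DMSO negative control wells on the same plate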); details: P. berghei liver stage in HepG2, luciferase luminescence, concentration not given here; parasite load remaining: stronger effect = lower value; viability: measured here: HepG2 viability without parasites
smiles,measurement,setting,value
NS(=O)(=O)c1cc2c(cc1C(F)(F)F)NCNS2(=O)=O,inhibition,[1],-8.77%
same,score,[2],1.38
same,rescue above control,[3],-10.8
same,cytochrome c release ratio,[4],0.95
same,inhibition of aggregation,[5],91.6%
same,glutamate uptake change,[6],-18.5%
same,aggregation suppression score,[7],1.31
same,survival,[8],23.1 (inactive)
same,fluorescence ratio,[9],1.02 (inactive)
same,mean signal,[10],224 (inactive)
same,z-score,[11],1.47 (inactive)
same,log fold change Tl+ flux,F380Y/beta1,0.0232 (inactive)
same,log fold change Tl+ flux,F380Y/beta4,0.0329 (inactive)
same,log fold change Tl+ flux,R275C,-0.0328 (inactive)
same,log fold change Tl+ flux,R275C/beta1,-0.0725 (inactive)
same,log fold change Tl+ flux,R275C/beta2Delta,0.0545 (inactive)
same,log fold change Tl+ flux,R275C/beta4,0.0202 (inactive)
same,log fold change Tl+ flux,R275C/Slo1WT/beta2,0.0133 (inactive)
CC(C)NCC(O)c1cc(O)cc(O)c1 (stereo unspecified),inhibition,[1],11.6%
same,score,[2],1.21
same,rescue above control,[3],-1.18
same,cytochrome c release ratio,[4],0.62
same,inhibition of aggregation,[5],83.9%
same,glutamate uptake change,[6],-18.3%
same,aggregation suppression score,[7],1.15
same,survival,[8],10.4 (inactive)
same,inhibition,[12],-4% (inactive)
same,fluorescence ratio,[9],1.05 (inactive)
same,mean signal,[10],261 (inactive)
same,z-score,[11],0.07 (inactive) and 1.61 (inactive)
same,log fold change Tl+ flux,F380Y/beta1,0.0393 (inactive)
same,log fold change Tl+ flux,F380Y/beta4,-0.0531 (inactive)
same,log fold change Tl+ flux,R275C,0.0473 (inactive)
same,log fold change Tl+ flux,R275C/beta1,-0.038 (inactive)
same,log fold change Tl+ flux,R275C/beta2Delta,0.0259 (inactive)
same,log fold change Tl+ flux,R275C/beta4,0.0475 (inactive)
same,log fold change Tl+ flux,R275C/Slo1WT/beta2,0.0212 (inactive)
OCCN1CCN(CCCN2c3ccccc3Sc3ccc(Cl)cc32)CC1,inhibition,[1],-20.9%
same,score,[2],0.86
same,cytochrome c release ratio,[4],1.23
same,inhibition of aggregation,[5],49%
same,glutamate uptake change,[6],5.53%
same,aggregation suppression score,[7],0.889
same,survival,[8],1.67 (inactive)
same,inhibition,[12],-1% (inactive)
same,fluorescence ratio,[9],1.01 (inactive)
same,mean signal,[10],256 (inactive)
same,z-score,[11],-1.29 (inactive) and -1.32 (inactive)
same,log fold change Tl+ flux,F380Y/beta1,0.097 (inactive)
same,log fold change Tl+ flux,F380Y/beta4,0.284 (active)
same,log fold change Tl+ flux,R275C,-0.201 (active)
same,log fold change Tl+ flux,R275C/beta1,0.341 (active)
same,log fold change Tl+ flux,R275C/beta2Delta,-0.0309 (inactive)
same,log fold change Tl+ flux,R275C/beta4,0.17 (active)
same,log fold change Tl+ flux,R275C/Slo1WT/beta2,-0.0801 (inactive)
CCCCNC(=O)NS(=O)(=O)c1ccc(C)cc1,inhibition,[1],-1.59%
same,score,[2],1.02
same,rescue above control,[3],-3.14
same,cytochrome c release ratio,[4],0.7
same,inhibition of aggregation,[5],52.6%
same,glutamate uptake change,[6],-18.9%
same,aggregation suppression score,[7],0.871
same,survival,[8],25.3 (inactive)
same,inhibition,[12],-5% (inactive)
same,mean signal,[10],261 (inactive)
same,z-score,[11],0.82 (inactive) and -0.58 (inactive) and 0.93 (inactive)
same,log fold change Tl+ flux,F380Y/beta1,0.0157 (inactive)
same,log fold change Tl+ flux,F380Y/beta4,0.00157 (inactive)
same,log fold change Tl+ flux,R275C,-0.0266 (inactive)
same,log fold change Tl+ flux,R275C/beta1,-0.0147 (inactive)
same,log fold change Tl+ flux,R275C/beta2Delta,0.0266 (inactive)
same,log fold change Tl+ flux,R275C/beta4,-0.00534 (inactive)
same,log fold change Tl+ flux,R275C/Slo1WT/beta2,-0.00827 (inactive)
CC[N+](C)(C)c1cccc(O)c1,inhibition,[1],0.97%
same,score,[2],1.45
same,rescue above control,[3],-4.06
same,cytochrome c release ratio,[4],0.79
same,inhibition of aggregation,[5],49.4%
same,glutamate uptake change,[6],-4.41%
same,aggregation suppression score,[7],1.27
same,survival,[8],20.2 (inactive)
same,inhibition,[12],-3% (inactive)
same,fluorescence ratio,[9],1.03 (inactive)
same,mean signal,[10],239 (inactive)
same,z-score,[11],0.66 (inactive) and 0.015 (inactive)
same,log fold change Tl+ flux,F380Y/beta1,-0.0227 (inactive)
same,log fold change Tl+ flux,F380Y/beta4,0.00778 (inactive)
same,log fold change Tl+ flux,R275C,0.00231 (inactive)
same,log fold change Tl+ flux,R275C/beta1,-0.022 (inactive)
same,log fold change Tl+ flux,R275C/beta2Delta,0.0107 (inactive)
same,log fold change Tl+ flux,R275C/beta4,-0.0318 (inactive)
same,log fold change Tl+ flux,R275C/Slo1WT/beta2,0.00666 (inactive)
NCC(=O)CCC(=O)O,parasite load remaining,[13],63.7% (inactive) and 161% (inactive) and 53.4% (inactive)
same,viability,[13],95.6% and 83.2% and 165%
same,fluorescence ratio,[9],1.05 (inactive)
same,mean signal,[10],245 (inactive)
same,z-score,[11],0.925 (inactive)
same,log fold change Tl+ flux,F380Y/beta1,-0.00533 (inactive)
same,log fold change Tl+ flux,F380Y/beta4,0.0148 (inactive)
same,log fold change Tl+ flux,R275C,-0.000596 (inactive)
same,log fold change Tl+ flux,R275C/beta1,-0.0231 (inactive)
same,log fold change Tl+ flux,R275C/beta2Delta,-0.0499 (inactive)
same,log fold change Tl+ flux,R275C/beta4,-0.0959 (inactive)
same,log fold change Tl+ flux,R275C/Slo1WT/beta2,-0.117 (active)
CC(C)(C)NCC(O)c1cc(O)cc(O)c1 (stereo unspecified),inhibition,[1],10.1%
same,score,[2],1.33
same,rescue above control,[3],-7.82
same,cytochrome c release ratio,[4],1.15
same,inhibition of aggregation,[5],47.9%
same,glutamate uptake change,[6],22.8%
same,aggregation suppression score,[7],1.5
same,survival,[8],21.1 (inactive)
same,inhibition,[12],-2% (inactive)
same,fluorescence ratio,[9],1.05 (inactive)
same,mean signal,[10],269 (inactive)
same,z-score,[11],0.355 (inactive) and 1.03 (inactive)
same,log fold change Tl+ flux,F380Y/beta1,-0.0587 (inactive)
same,log fold change Tl+ flux,F380Y/beta4,-0.0336 (inactive)
same,log fold change Tl+ flux,R275C,0.00159 (inactive)
same,log fold change Tl+ flux,R275C/beta1,-0.00541 (inactive)
same,log fold change Tl+ flux,R275C/beta2Delta,-0.00466 (inactive)
same,log fold change Tl+ flux,R275C/beta4,0.00501 (inactive)
same,log fold change Tl+ flux,R275C/Slo1WT/beta2,-0.0142 (inactive)
CC(=O)Nc1nnc(S(N)(=O)=O)s1,inhibition,[1],12.8%
same,score,[2],1.01
same,rescue above control,[3],21.8
same,cytochrome c release ratio,[4],0.85
same,inhibition of aggregation,[5],-6.35%
same,glutamate uptake change,[6],5.19%
same,aggregation suppression score,[7],1.12
same,survival,[8],10.5 (inactive)
same,inhibition,[12],-1% (inactive)
same,fluorescence ratio,[9],1.01 (inactive)
same,mean signal,[10],242 (inactive)
same,z-score,[11],0.625 (inactive) and 0.37 (inactive)
same,log fold change Tl+ flux,F380Y/beta1,0.0405 (inactive)
same,log fold change Tl+ flux,F380Y/beta4,0.0426 (inactive)
same,log fold change Tl+ flux,R275C,0.0184 (inactive)
same,log fold change Tl+ flux,R275C/beta1,-0.00169 (inactive)
same,log fold change Tl+ flux,R275C/beta2Delta,0.0403 (inactive)
same,log fold change Tl+ flux,R275C/beta4,0.00614 (inactive)
same,log fold change Tl+ flux,R275C/Slo1WT/beta2,0.0491 (inactive)
Cc1ccc(Cl)c(Nc2ccccc2C(=O)O)c1Cl,inhibition,[1],12.9%
same,score,[2],0.67
same,rescue above control,[3],16.6
same,cytochrome c release ratio,[4],1.42
same,inhibition of aggregation,[5],46.5%
same,glutamate uptake change,[6],-15.8%
same,aggregation suppression score,[7],0.94
same,survival,[8],16.6 (inactive)
same,inhibition,[12],0% (inactive)
same,fluorescence ratio,[9],0.6 (active)
same,mean signal,[10],249 (inactive)
same,z-score,[11],2.05 (inactive) and 0.72 (inactive)
same,log fold change Tl+ flux,F380Y/beta1,0.408 (active)
same,log fold change Tl+ flux,F380Y/beta4,0.386 (active)
same,log fold change Tl+ flux,R275C,0.0346 (inactive)
same,log fold change Tl+ flux,R275C/beta1,0.34 (active)
same,log fold change Tl+ flux,R275C/beta2Delta,0.336 (active)
same,log fold change Tl+ flux,R275C/beta4,0.266 (active)
same,log fold change Tl+ flux,R275C/Slo1WT/beta2,0.0371 (inactive)

# — PubChem BioAssay
